# Laboratory results taken from the antibiotic and cytotoxicity screens of Wong et al. (2023).
# The whole screen tested about 39,000 compounds, of which about 3,300 (8.5%) were called active. The full list was thinned out, with actives kept by preference.
# Tested on: HepG2
# Assay: cytotoxicity call (relative viability < 0.9)
# Details: 10 µM
row,SMILES,cytotoxicity call
1,CC(C)NC(=O)Nc1ccc2c(c1)C(=O)N([C@@H](C)CO)C[C@@H](C)[C@H](CN(C)Cc1ccc(C(F)(F)F)cc1)OCCCC[C@@H](C)O2,inactive
2,C=CCC[C@H](Cc1ccc(F)cc1)C(=O)O[C@@H](CNC(=O)[C@H](CC=C)CC(=O)N(CCO)Cc1ccccc1)c1ccccc1,inactive
3,O=C(C[C@@H]1C[C@@H]2c3cc(NC(=O)Cc4ccncc4)ccc3O[C@@H]2[C@H](CO)O1)NCc1cccc(F)c1,inactive
4,C[C@@H]1CN([C@H](C)CO)C(=O)Cc2cc(NC(=O)Cc3ccccc3)ccc2O[C@H]1CN(C)S(=O)(=O)c1ccc(F)cc1,inactive
5,C[C@@H]1CN([C@@H](C)CO)C(=O)c2cc(NC(=O)Nc3ccc(C(F)(F)F)cc3)ccc2O[C@H]1CN(C)Cc1ccc(C(=O)Nc2ccccc2N)cc1,active
6,CO[C@@H](CN(C)S(=O)(=O)c1cn(C)cn1)[C@@H](C)CN(C(=O)Nc1ccc(C(F)(F)F)cc1)[C@@H](C)CO,inactive
7,C[C@@H]1CN([C@H](C)CO)C(=O)c2cc(NC(=O)NC3CCCCC3)ccc2O[C@@H]1CN(C)C(=O)Nc1cccc2ccccc12,inactive
8,C[C@H]1CN([C@@H](C)CO)S(=O)(=O)c2ccc(C#CCN(C)C)cc2O[C@@H]1CN(C)Cc1ccc(F)cc1,inactive
9,COc1cccc(S(=O)(=O)N(C)C[C@H]2Oc3ncc(C#CCN(C)C)cc3C(=O)N([C@H](C)CO)C[C@@H]2C)c1,inactive
10,C[C@H]1CN([C@@H](C)CO)C(=O)c2cc(NC(=O)Nc3ccc4c(c3)OCO4)ccc2O[C@H]1CN(C)Cc1ccc(C(F)(F)F)cc1,inactive
11,C[C@@H]1CCCCO[C@H](CN(C)C(=O)Nc2ccc(C(F)(F)F)cc2)[C@H](C)CN([C@@H](C)CO)C(=O)c2cc(NC(=O)Nc3cccc4ccccc34)ccc2O1,inactive
12,Cc1noc(C)c1S(=O)(=O)Nc1ccc2c(c1)C(=O)N([C@H](C)CO)C[C@H](C)[C@@H](CN(C)S(=O)(=O)c1ccc(Cl)cc1)O2,inactive
13,CON=C(C(=O)NC1C(=O)N2C(C(=O)[O-])=C(COC(N)=O)CSC12)c1ccco1.[Na+] (centres undefined),inactive
14,C[C@@H]1CCCCO[C@H](CN(C)Cc2ccc(C(F)(F)F)cc2)[C@H](C)CN([C@H](C)CO)C(=O)c2cc(NC(=O)Nc3ccc(C(F)(F)F)cc3)ccc2O1,active
15,C[C@@H]1CN([C@H](C)CO)C(=O)c2cc(NC(=O)Nc3ccccc3)ccc2O[C@H]1CN(C)Cc1ccc(Oc2ccccc2)cc1,active
16,C[C@@H]1CCCCO[C@H](CN(C)Cc2ccc(C(F)(F)F)cc2)[C@H](C)CN([C@H](C)CO)C(=O)c2cc(NC(=O)c3ccccc3)ccc2O1,inactive
17,COc1ccc(NC(=O)Nc2ccc3c(c2)C(=O)N([C@@H](C)CO)C[C@@H](C)[C@H](CN(C)C(=O)Nc2cccc4ccccc24)OCCCC[C@@H](C)O3)cc1,inactive
18,CC(C)(C)S(=O)N1Cc2cc(C(=O)NCc3ccc(Oc4ccccc4)cc3)nc(-c3cccc(-c4cccc(F)c4)c3)c2[C@@H]1CCO (some centres undefined),active
19,C[C@H](CO)N1C[C@H](C)[C@@H](CN(C)Cc2ccc(Oc3ccccc3)cc2)Oc2cc(Br)ccc2S1(=O)=O,inactive
20,C[C@@H]1CN([C@@H](C)CO)S(=O)(=O)c2ccc(C#CC3CC3)cc2O[C@H]1CN(C)C(=O)c1cccc(F)c1,inactive
21,COc1ccc(NC(=O)Nc2ccc3c(c2)C(=O)N([C@H](C)CO)C[C@H](C)[C@@H](CN(C)CC2CC2)OCCCC[C@@H](C)O3)cc1,inactive

row,SMILES,cytotoxicity call
1,CN(C)CC(=O)N[C@@H]1C=C[C@@H](CC(=O)NCCN2CCCCC2)O[C@H]1CO,inactive
2,C[C@@H]1CN([C@@H](C)CO)C(=O)c2cc(NC(=O)Nc3ccc(C(F)(F)F)cc3)ccc2O[C@@H]1CN(C)Cc1ccc(C(F)(F)F)cc1,active
3,O=C(O)c1ccc(N[C@@H]2O[C@H](CO)[C@@H](O)[C@@H]2O)cc1,inactive
4,CSCC[C@H](NC(=O)[C@@H](N)Cc1c[nH]c2ccccc12)C(=O)N[C@@H](CC(=O)O)C(=O)N[C@@H](Cc1ccccc1)C(N)=O,inactive
5,C[C@H](CO)N1C[C@H](C)[C@H](CN(C)Cc2ccc(-c3ccccc3)cc2)Oc2ccc(NC(=O)Nc3cccc4ccccc34)cc2CC1=O,inactive
6,COc1c(-c2ccccc2)oc2c(ccc3ccoc32)c1=O,inactive
7,Cc1cc(C(=O)Nc2cccc3c2O[C@H](CN(C)C(=O)NC(C)C)[C@H](C)CN([C@H](C)CO)C3=O)n(C)n1,inactive
8,COc1ccc(S(=O)(=O)Nc2ccc3c(c2)C(=O)N([C@@H](C)CO)C[C@H](C)[C@H](CN(C)Cc2ccc(Cl)c(Cl)c2)O3)cc1,inactive
9,NC[C@H]1CN(Cc2ccc(F)cc2)CCO1,inactive
10,CO[C@@H]1CN(C)C(=O)c2ccc(NC(=O)C3CC3)cc2OC[C@@H](C)N(C(=O)C2CCOCC2)C[C@@H]1C,inactive
11,COc1ccc(NC(=O)Nc2ccc3c(c2)C(=O)N([C@@H](C)CO)C[C@H](C)[C@H](CN(C)CC2CCCCC2)OCCCC[C@@H](C)O3)cc1,inactive
12,C[C@H](CO)N1C[C@H](C)[C@@H](CN(C)C(=O)CN(C)C)Oc2cc(C#C[C@@H](C)O)ccc2S1(=O)=O,inactive
13,COc1cc2c(cc1OC)CN(C(=O)[C@H]1[C@@H]3C(=O)O[C@@H](c4ccccc4)[C@@H](c4ccccc4)N3[C@@H](c3ccccc3OCCO)[C@]13C(=O)Nc1ccc(C#CC4=CCCCC4)cc13)CC2,inactive
14,C[C@H](CO)N1C[C@H](C)[C@@H](CN(C)C(=O)Cc2ccccc2)OCCCC[C@H](C)Oc2ccc(NS(=O)(=O)c3ccc(F)cc3)cc2C1=O,inactive
15,CCCN(C)C[C@H]1OCCCC[C@@H](C)Oc2ccc(NC(=O)Nc3ccc(F)cc3)cc2C(=O)N([C@H](C)CO)C[C@@H]1C,inactive
16,C[C@@H]1CN([C@@H](C)CO)C(=O)c2cc(NC(=O)Nc3ccc(C(F)(F)F)cc3)ccc2O[C@H]1CN(C)Cc1ccncc1,active
17,CN(C)CCN(Cc1ccccc1)c1ccccn1.O=C(O)CC(O)(CC(=O)O)C(=O)O,active
18,C[C@H]1CCCCO[C@@H](CN(C)C(=O)Nc2cccc3ccccc23)[C@@H](C)CN([C@@H](C)CO)C(=O)c2cc(NS(=O)(=O)c3cn(C)cn3)ccc2O1,active
19,O=C(O[C@@H]1O[C@H]2COC(=O)c3cc(O)c(O)c(O)c3-c3c(cc(O)c(O)c3O)C(=O)O[C@@H]([C@H]1O)[C@@H]2O)c1cc(O)c(O)c(O)c1,inactive
20,C=CCCCCCCCCC(=O)Nc1ccccc1C,inactive
21,COc1cc(C=CC(=O)N2CCCCCCC2)cc(OC)c1OC,inactive

row,SMILES,cytotoxicity call
1,Cc1ccc(S(=O)(=O)Nc2ccc3c(c2)C(=O)N([C@@H](C)CO)C[C@H](C)[C@H](CN(C)Cc2ccc(-c4ccccc4)cc2)O3)cc1,inactive
2,CN1CCN(C(=O)c2nn(C)c3c2CCN(S(C)(=O)=O)C3)CC1,inactive
3,C[C@@H]1CN([C@@H](C)CO)C(=O)c2cccc(NC(=O)C3CCOCC3)c2O[C@@H]1CN(C)S(=O)(=O)c1ccc(F)cc1,inactive
4,CC(C)CC#Cc1ccc2c(c1)O[C@@H](CN(C)S(=O)(=O)c1ccc(F)cc1)[C@@H](C)CN([C@H](C)CO)S2(=O)=O,inactive
5,COc1ccc(S(=O)(=O)Nc2ccc3c(c2)C(=O)N([C@H](C)CO)C[C@@H](C)[C@@H](CN(C)CC2CCCCC2)OCCCC[C@H](C)O3)cc1,inactive
6,COc1ccc(CN2C[C@@H](C)[C@H](OC)CN(C)C(=O)c3cc(NC(=O)c4nc5ccccc5s4)ccc3OC[C@@H]2C)cc1,active
7,COc1ccc(S(=O)(=O)Nc2ccc3c(c2)C(=O)N([C@H](C)CO)C[C@@H](C)[C@H](CN(C)Cc2ccc(Cl)c(Cl)c2)OCCCC[C@H](C)O3)cc1,active
8,CCC(=O)N1C[C@]2(C1)CN([C@H](CO)c1c2c2ccc(cc2n1C)OC)C(=O)CN1CCOCC1,inactive
9,COc1ccccc1OCC(O)CO (centres undefined),inactive
10,CCCC(=O)Nc1ccc2c(c1)C(=O)N(C)C[C@@H](OC)[C@H](C)CN(Cc1ccc(-c3ccccn3)cc1)[C@@H](C)CO2,inactive
11,COc1ccc(S(=O)(=O)Nc2ccc3c(c2)C(=O)N([C@H](C)CO)C[C@H](C)[C@H](CN(C)S(=O)(=O)c2cccs2)O3)cc1,inactive
12,O=C(C[C@@H]1CC[C@H]2[C@@H](COC[C@@H](O)CN2C(=O)c2ccccc2)O1)NCCCN1CCOCC1,inactive
13,COc1cccc(OC)c1C(=O)O[C@H]1[C@@H]2OC(=O)[C@@H](Cc3ccc4ccccc4c3)C/C=C/C[C@H](Cc3ccc4ccccc4c3)C(=O)O[C@H]2[C@@H](OC)O[C@@H]1CO,inactive
14,COc1ccc(CN(C)C[C@H]2OCCCC[C@@H](C)Oc3ccc(NC(=O)Nc4ccc(C(F)(F)F)cc4)cc3C(=O)N([C@H](C)CO)C[C@H]2C)cc1,active
15,COc1cccc(OCc2ccc(Cn3nc(NC(=O)Nc4c(OC)cccc4OC)c4ccccc43)cc2)c1,inactive
16,O=C(C[C@H]1C[C@H]2c3cc(NS(=O)(=O)c4ccc(F)cc4)ccc3O[C@H]2[C@@H](CO)O1)NCc1ccccn1,inactive
17,COc1ccc2c3c([nH]c2c1)[C@@H](CO)N(C[C@]13CCN(CC1)CC1CCCCC1)C(=O)Nc1cccc(c1)F,active
18,CC(C)NC(=O)Nc1ccc2c(c1)C(=O)N([C@H](C)CO)C[C@@H](C)[C@@H](CN(C)Cc1ccc(C(F)(F)F)cc1)OCCCC[C@@H](C)O2,inactive
19,C[C@@H]1CCCCO[C@H](CN(C)Cc2ccc3c(c2)OCO3)[C@@H](C)CN([C@@H](C)CO)C(=O)c2cc(NC(=O)CCC(F)(F)F)ccc2O1,inactive
20,CC(C)NC(=O)Nc1ccc2c(c1)C(=O)N([C@H](C)CO)C[C@H](C)[C@@H](CN(C)Cc1ccccc1)OCCCC[C@@H](C)O2,inactive
